{"source": "PubChem BioAssay (NCATS)", "note": "Records with an inconclusive call do not appear. Entries that show only a call come without a potency. The source made the active and inactive calls. Calls follow the shape of the dose curve; as a rule, active = well fitted cell-killing curve with a large enough effect; inconclusive = small, poorly fitted or top-dose-only effect, or effect the other way; inactive = no such curve, though single readings can be large or run the other way. Potency is read from the fitted curve at half-maximal effect."}
{"assay": "Viability qHTS for spleen associated tyrosine kinase inhibitor (SYKi) naive MV4-11 cells (AID 1963823); also: nearly all actives have a fitted effect of over 40% in size", "conditions": "MV4-11 AML viability, CellTiter-Glo luminescence, 72 h; series mostly up to 45 µM", "summary_of_the_method": "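Compounds were dispensed acoustically onto plates, MV4-11 cells (SYKi-naive) added at 500 per well, and plates incubated 72 hr at 37 C. CellTiter-Glo was added and luminescence measured after 10 min.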"}
{"smiles": "CC1(CO)CC(O)C2(C)CCC3(C)C(=CCC4C5(C=O)CCC(OC6OC(C(=O)O)C(O)C(O)C6OC6OC(C(=O)O)C(O)C(O)C6O)C(C)(C)C5CCC43C)C2C1", "note": "(stereo unspecified)", "viability (% of control)": "87.7% [at 9.25 µM] (inactive)"}
{"smiles": "CC1OC(OC2C(OC(=O)[C@]34CCC(C)(C)C[C@H]3C3=CCC5[C@@]6(C)CC[C@H](OC7OC(C(=O)O)C(O)C(O)C7O)C(C)(C)C6CC[C@@]5(C)[C@]3(C)CC4O)OC(CO)C2O)C(O)C(O)C1OC1OCC(O)C(O)C1O", "note": "(stereo partly specified)", "viability (% of control)": "70.8% [at 9.25 µM] (inactive)"}
{"smiles": "CC(=O)/C=C/C1C(C)CC(O[C@@H]2O[C@H](CO)[C@@H](O)[C@H](O)[C@H]2O)CC1(C)C", "note": "(stereo partly specified)", "Potency": "inactive"}
{"smiles": "C=C1CCC2(OC1)OC1CC3C4CC=C5CC(O)CC(O[C@@H]6OC[C@H](OC(=O)C(O)C(C)CC)[C@H](O)[C@H]6O[C@@H]6O[C@@H](C)[C@H](O)[C@@H](O)[C@H]6O)C5(C)C4CCC3(C)C1C2C", "note": "(stereo partly specified)", "viability (% of control)": "76.1% [at 9.25 µM] (inactive)"}
{"smiles": "CC1CC(=O)[C@]2(O)C(C(=O)OCCc3ccc(O)cc3)=CO[C@@H](O[C@@H]3O[C@H](CO)[C@@H](O)[C@H](O)[C@H]3O)[C@H]12", "note": "(stereo partly specified)", "Potency": "inactive"}
{"smiles": "C[C@@H]1O[C@@H](O[C@@H]2CO[C@@H](O[C@H]3CC[C@@]4(C)C(CC[C@]5(C)C4CC=C4[C@@H]6CC(C)(C)CC[C@]6(C(=O)O[C@@H]6O[C@H](CO)[C@@H](O)[C@H](O)[C@H]6O)CC[C@]45C)[C@]3(C)CO)[C@H](O)[C@H]2O[C@@H]2O[C@H](CO)[C@@H](O)[C@H](O)[C@H]2O)[C@H](O)[C@H](O)[C@H]1O", "note": "(stereo partly specified)", "viability (% of control)": "57.4% [at 9.25 µM] (inactive)"}
{"smiles": "Cn1ccc(NC(=O)c2cc(Oc3ccc(C(=O)N4CCC4)c(F)c3)c3c(c2)OC(C)(C)C3)n1", "Potency": "inactive"}
{"smiles": "O=C(O)c1ccncc1Nc1nn(CCN2CCC(F)(F)CC2)c2ccc(F)cc12", "Potency": "inactive"}
{"smiles": "C=C1CC[C@@]2(OC1)O[C@H]1CC3C4CC=C5C[C@@H](O[C@@H]6O[C@@H](C)[C@H](O)[C@@H](O)[C@H]6O)C[C@@H](O[C@@H]6O[C@H](C)[C@H](O)[C@H](O)[C@H]6O[C@@H]6O[C@@H](C)[C@H](O)[C@@H](O)[C@H]6O)[C@]5(C)C4CC[C@]3(C)[C@H]1[C@@H]2C", "note": "(stereo partly specified)", "viability (% of control)": "70.4% [at 9.25 µM] (inactive)"}
{"smiles": "COc1cc(Nc2ccc([N+](=O)[O-])cc2C(=O)O)cc2ccccc12", "Potency": "inactive"}
{"smiles": "C[C@H]1C(=O)N2c3ccccc3[C@@]3(O)C[C@@H]4C(=O)N[C@](C)(c5nc6ccccc6c(=O)n54)N1[C@@H]23", "Potency": "inactive"}
{"smiles": "O=C1NC(=O)C(c2cn(-c3ccccc3)nc2-c2ccc(F)cc2)N1", "note": "(stereo unspecified)", "Potency": "inactive"}
{"smiles": "COc1ccc(/C=C/C(=O)O[C@@H]2[C@@H](OC(C)=O)[C@@H](OC(C)=O)[C@H](O[C@H]3[C@@H]4C=CO[C@@H](O[C@@H]5O[C@H](CO)[C@@H](O)[C@H](O)[C@H]5O)[C@@H]4[C@@]4(CO)O[C@@H]34)O[C@H]2C)cc1O", "Potency": "inactive"}
{"smiles": "C=C1C[C@]23C[C@H]1[C@@H](O)C[C@H]2[C@@]12C=C[C@H](O)[C@@](C)(C(=O)O1)[C@H]2[C@@H]3C(=O)O", "Potency": "inactive"}
{"smiles": "CC1(C)CC[C@]2(C(=O)O[C@@H]3O[C@H](CO[C@@H]4O[C@H](CO)[C@@H](O)[C@H](O)[C@H]4O)[C@@H](O)[C@H](O[C@@H]4O[C@H](CO)[C@@H](O)[C@H](O)[C@H]4O)[C@H]3O)CC[C@]3(C)C(=CCC4[C@@]5(C)CC[C@H](O[C@@H]6OC[C@@H](O)[C@H](O)[C@H]6O)[C@@](C)(C(=O)O)C5CC[C@]43C)[C@@H]2C1", "note": "(stereo partly specified)", "viability (% of control)": "83.1% [at 9.25 µM] (inactive)"}
{"smiles": "CC(=O)c1c(C)cc(O)cc1O[C@@H]1O[C@H](CO)[C@@H](O)[C@H](O)[C@H]1O", "Potency": "inactive"}
{"smiles": "C/C1=C\\CC[C@]2(C)O[C@H]2C(=O)c2c(C)coc2C1", "Potency": "inactive"}
{"smiles": "C=C1/C(=C/C=C2\\CCC[C@]3(C)[C@@H]([C@@H](C)OCCC(O)(CC)CC)CC[C@@H]23)C[C@@H](O)C[C@@H]1O", "Potency": "inactive"}
{"smiles": "C[C@H]1[C@H](C)CC[C@]2(C(=O)O)CC[C@]3(C(=O)O)C(=CCC4[C@@]5(C)CC[C@H](O[C@@H]6O[C@H](C)[C@@H](O)[C@H](O)[C@H]6O)C(C)(C)C5CC[C@]43C)[C@H]12", "note": "(stereo partly specified)", "Potency": "inactive"}
{"smiles": "O=C(O)c1c[nH]c2c(ccc3ccccc32)c1=O", "Potency": "23.1 µM (active)"}
{"smiles": "CC(C)(O)/C=C/C1=CC(=O)[C@@](C)(O)C[C@H]1O", "Potency": "inactive"}
